Measured values: PubChem BioAssay (NCI)
The panel holds about 83,000 compounds, 20% with a hit somewhere; the sample as a whole holds those more often.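 Treatment: one concentration, 48 hours, 96-well format. Scoring: percent growth, with anything below 10 considered active.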 Active and inactive are the calls of the source.

Columns and labels:
Assay in all cases: NCI-60 one-dose screen, 48 h (100 = growth as untreated, 0 = no growth, -100 = all killed)
Details in all cases: 10 µM unless noted
SK-MEL-2 melanoma = test system: SK-MEL-2 melanoma
EKVX NSCLC = test system: EKVX NSCLC
SN12C renal = test system: SN12C renal
UO-31 renal = test system: UO-31 renal
TK-10 renal = test system: TK-10 renal
ACHN renal = test system: ACHN renal
CAKI-1 renal = test system: CAKI-1 renal
A498 renal = test system: A498 renal
CCRF-CEM leukemia = test system: CCRF-CEM leukemia
MOLT-4 leukemia = test system: MOLT-4 leukemia

Measured: growth

NC(=N\N=C/Cc1ccccc1)/C(N)=N\N=C\Cc1ccccc1
inactive: SK-MEL-2 melanoma 108% | EKVX NSCLC 110% | SN12C renal 102% | UO-31 renal 91.2% | TK-10 renal 110% | ACHN renal 94.8% | CAKI-1 renal 102% | A498 renal 90.1% | CCRF-CEM leukemia 95.8%

Cc1cc2ccccn2c1C(=O)c1ccc(C(=O)c2ccccc2)cc1
inactive: SK-MEL-2 melanoma 15% | EKVX NSCLC 91.8% | SN12C renal 94.5% | UO-31 renal 62.5% | TK-10 renal 98.7% | ACHN renal 93% | CAKI-1 renal 106% | A498 renal 90.5% | CCRF-CEM leukemia 86.6% | MOLT-4 leukemia 78.4%

O=C1C=CC(=O)N1c1ccccc1N1C(=O)C=CC1=O
active: CCRF-CEM leukemia 1.88%
inactive: SK-MEL-2 melanoma 98.6% | EKVX NSCLC 115% | SN12C renal 97.5% | UO-31 renal 79.4% | TK-10 renal 97.3% | ACHN renal 88% | CAKI-1 renal 85.2% | A498 renal 101%

COC(=O)C1CCN(S(=O)(=O)c2ccc(-c3ccccc3)cc2)CC1
active: SK-MEL-2 melanoma 8.48%
inactive: EKVX NSCLC 108% | SN12C renal 105% | UO-31 renal 97.1% | TK-10 renal 122% | ACHN renal 110% | CAKI-1 renal 99.8% | A498 renal 125% | CCRF-CEM leukemia 138% | MOLT-4 leukemia 161%

O=C(CC1Sc2ccccc2NC1=O)NNc1cccc(Cl)c1Cl (stereo not given)
inactive: SK-MEL-2 melanoma 87% | EKVX NSCLC 91.3% | SN12C renal 87.5% | UO-31 renal 61.8% | TK-10 renal 89.9% | ACHN renal 91.4% | CAKI-1 renal 90.4% | A498 renal 61.5% | CCRF-CEM leukemia 70.8% | MOLT-4 leukemia 71.6%

COc1ccc(C(=O)COc2cccc(/C=C3\COc4ccc5ccccc5c4C3=O)c2)cc1
inactive: SK-MEL-2 melanoma 52.6% | EKVX NSCLC 45.4% | SN12C renal 68.6% | TK-10 renal 125% | ACHN renal 143% | CAKI-1 renal 71.9% | A498 renal 88.8% | CCRF-CEM leukemia 13.3% | MOLT-4 leukemia 44.4%
active: UO-31 renal -29.5%

COc1ccc(C(=O)COc2ccc(/C=C3\Oc4ccc5ccccc5c4C3=O)cc2)cc1
active: UO-31 renal -2.22% | CCRF-CEM leukemia -21.9%
inactive: SK-MEL-2 melanoma 77.9% | EKVX NSCLC 90.9% | SN12C renal 91.8% | TK-10 renal 142% | ACHN renal 156% | CAKI-1 renal 96% | A498 renal 102% | MOLT-4 leukemia 50.4%

C=C1CCC2C(C)(COC(=O)CC)C(OC(=O)CC)CCC2(C)C1C/C=C1/C(=O)OCC1OC(=O)CC (stereo not given)
inactive: SK-MEL-2 melanoma 19.1% | EKVX NSCLC 85.1% | CAKI-1 renal 19.2% | A498 renal 81.4%
active: SN12C renal 0.261% | UO-31 renal -72.2% | TK-10 renal 1.32% | ACHN renal -90.7% | CCRF-CEM leukemia -25.5%

Cc1ccc(S(=O)(=O)NCCN2c3nc4ccccc4cc3Sc3cc4ccccc4nc32)cc1
inactive: SK-MEL-2 melanoma 44.2% | EKVX NSCLC 70.3% | SN12C renal 66% | TK-10 renal 84.5% | ACHN renal 54.2% | CAKI-1 renal 92.5% | A498 renal 149% | CCRF-CEM leukemia 93.7% | MOLT-4 leukemia 108%
active: UO-31 renal -32%

ICCC(c1ccccc1)(c1ccccc1)c1ccccc1
inactive: SK-MEL-2 melanoma 48.7% | EKVX NSCLC 88.4% | SN12C renal 69.7% | UO-31 renal 49.6% | TK-10 renal 73.5% | ACHN renal 68.9% | CAKI-1 renal 74.9% | A498 renal 51.7% | CCRF-CEM leukemia 31.6% | MOLT-4 leukemia 39.4%

Cc1ccc(C(NC(=O)c2ccccc2)c2ccc3cccnc3c2O)cc1 (stereo not given)
inactive: SK-MEL-2 melanoma 18.5% | EKVX NSCLC 17.3% | SN12C renal 14.1% | TK-10 renal 16% | A498 renal 24.9%
active: UO-31 renal -3.13% | ACHN renal 8.26% | CAKI-1 renal 9.05% | CCRF-CEM leukemia 5.39%

CC(=O)N1N=C(c2ccc(C(F)(F)F)cc2)CC1c1ccc2c(c1)OCO2 (stereo not given)
inactive: SK-MEL-2 melanoma 76.2% | EKVX NSCLC 81.4% | SN12C renal 83.5% | UO-31 renal 55.9% | TK-10 renal 100% | ACHN renal 95.7% | CAKI-1 renal 70.8% | A498 renal 103% | CCRF-CEM leukemia 83.3% | MOLT-4 leukemia 77.9%

Cn1cnc([N+](=O)[O-])c1Sc1nc(N)nc2nc[nH]c12
inactive: SK-MEL-2 melanoma 17.8% | EKVX NSCLC 27.9% | SN12C renal 43.6% | UO-31 renal 16.9% | TK-10 renal 38.5% | ACHN renal 72.7% | CAKI-1 renal 38.4% | A498 renal 43.6% | CCRF-CEM leukemia 13.5%

O=C(Nc1ccc(Cl)cc1)Nc1ccccc1CNc1nc(Nc2ccc(OCCN3CCCC3)cc2)ncc1Cl
inactive: SK-MEL-2 melanoma 102% | EKVX NSCLC 33.7% | SN12C renal 93.2% | A498 renal 75.6%
active: UO-31 renal -6.76% | TK-10 renal -51.5% | ACHN renal -54.4% | CAKI-1 renal 5.67% | CCRF-CEM leukemia 4.29% | MOLT-4 leukemia -13.4%
